A number with no mark means an inactive call.
What follows are compounds tested on Vero E6 infected with SARS-CoV-2 (assay: inhibition of SARS-CoV-2 cytopathic effect; higher = more antiviral protection, active = above 15). Conditions: 10000 nM; 48 h.

Row | SMILES | inhibition of SARS-CoV-2 cytopathic effect
1 | O=C1CC[C@@H](C(=O)N2CSC[C@H]2C(=O)O)N1 [pidotimod] | -0.3%
2 | Cc1ccccc1-n1c(CF)nc2ccc(N)cc2c1=O [afloqualone] | 1.46%
3 | CN1c2cc3c(cc2N=C(c2ccc(C(=O)O)cc2)c2ccccc21)C(C)(C)CCC3(C)C | -7.42%
4 | c1coc(CNc2ncnc3[nH]cnc23)c1 [kinetin] | 2.8%
5 | NC(=O)CC[C@H](N)C(=O)O [L-glutamine] | -2.64%
6 | COc1ccc(C(=O)/C(Cc2cc(OC)c(OC)c(OC)c2)=C(\C(=O)O)c2ccc3c(c2)OCO3)cc1 | 17.8% (active)
7 | C[S+](CC[C@H](N)C(=O)O)C[C@H]1O[C@@H](n2cnc3c(N)ncnc32)[C@H](O)[C@@H]1O (some centres not stated) [ademetionine] | 0.19%
8 | CCC[C@@]1(CCc2ccccc2)CC(O)=C([C@H](CC)c2cccc(NS(=O)(=O)c3ccc(C(F)(F)F)cn3)c2)C(=O)O1 [tipranavir] | 4.99%
9 | CC(C)(C)CC(C)(C)c1ccc(OCCOCC[N+](C)(C)Cc2ccccc2)cc1 [benzethonium] | -15.1%
10 | CCC(C)SSc1ncc[nH]1 (configuration not stated) | -1.36%
11 | CCN1CCC[C@H]1CNC(=O)c1c(OC)ccc(Br)c1OC [remoxipride] | -1.54%
12 | CC(=C(CCOC(=O)C(C)C)SSC(CCOC(=O)C(C)C)=C(C)N(C=O)Cc1cnc(C)nc1N)N(C=O)Cc1cnc(C)nc1N (stereo in doubt) [sulbutiamine] | -4.54%
13 | O=C(Oc1cccc2cccnc12)c1ccccc1 [benzoxiquine] | -3.29%
14 | O=P(O)(NCCCl)NCCCl [palifosfamide] | -7.07%
15 | O=P(O)(O)CN(CCN(CP(=O)(O)O)CP(=O)(O)O)CP(=O)(O)O | -1.39%
16 | Clc1ccc(COC(Cn2ccnc2)c2ccc(Cl)cc2Cl)c(Cl)c1 (configuration not stated) [miconazole] | -4.16%

Row | SMILES | inhibition of SARS-CoV-2 cytopathic effect
17 | CC(C)(O)CC(=O)NCCn1ccc2ncnc(Nc3ccc(Oc4cccc(C(F)(F)F)c4)c(Cl)c3)c21 | -14.1%
18 | CCOC(=O)[C@@H](N)Cc1ccc(-c2cc(O[C@H](c3ccc(Cl)cc3-n3ccc(C)n3)C(F)(F)F)nc(N)n2)cc1 [telotristat-ethyl] | 2.26%
19 | CC[C@@H](C(N)=O)N1CCCC1=O [levetiracetam] | -0.05%
20 | O=C1NC(c2ccccc2)(c2ccccc2)C(=O)N1COP(=O)(O)O [fosphenytoin] | -0.44%
21 | Cc1cc(-c2cc(OC(=O)c3ccccc3)ccc2Cl)cc2nnc(Nc3ccc(OCCN4CCCC4)cc3)nc12 | 2.17%
22 | CC(C)(C)c1ccc(-c2nc3c(N4CCN(Cc5ccc6nccnc6c5)CC4)cccc3[nH]2)cc1 | 4.93%
23 | COc1cc2c(Oc3ccc4[nH]c(C)cc4c3F)ccnc2cc1OCC1(N)CC1 [anlotinib] | -7.82%
24 | COc1cc2ncnc(Nc3ccc(F)c(Cl)c3)c2cc1OCCCN1CCOCC1 [gefitinib] | -22.2%
25 | COc1cccc2c1C(=O)c1c(O)c3c(c(O)c1C2=O)C[C@@](O)(C(=O)CO)C[C@@H]3O[C@H]1C[C@H](N)[C@H](O[C@@H]2CCCCO2)[C@H](C)O1 [pirarubicin] | -2.07%
26 | CCCCc1ccc(C(N)=O)nc1 [bupicomide] | 3.08%
27 | Cn1ncnc1[C@H]1c2n[nH]c(=O)c3cc(F)cc(c23)N[C@@H]1c1ccc(F)cc1 [talazoparib] | -3.8%
28 | CSc1ccc(C(=O)N[C@@H]2CCCC[C@@H]2NC(=O)CNC(=O)c2cc(C(F)(F)F)ccc2NC(=O)NC(C)C)cc1 | 0.79%
29 | NS(=O)(=O)c1ccc(NC(=O)Nc2ccc(F)cc2)cc1 | -0.78%
30 | CC(C(=O)O)c1ccc(C(=O)c2cccs2)cc1 (configuration not stated) [suprofen] | -2.92%
31 | COC(=O)C1=C(C)NC(C)=C(C(=O)OCC(C)C)C1c1ccccc1[N+](=O)[O-] (configuration not stated) [nisoldipine] | 1.64%
32 | CN1C(=O)N(c2ccc(C#N)c(C(F)(F)F)c2)C(=O)[C@]1(CO)c1ccccc1 [GLPG0492-R-enantiomer] | 2.02%

Reference: the supplement of paper PMC13380429
